Screens (PubChem BioAssay)
Only some compounds are listed: those with a hit (about 4.1% of all), similar ones and a draw of the others.
IDE cell inh: cellular human IDE inhibition. P14735. HEK cells, FAbetaB cleavage, fluorescence polarization. inhibition, % at 5.59 µM. 0.41% of 320,000 active. AID 434962;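 active means percent inhibition above the average of all tested compounds plus 3 SD, set per screening campaign, cut at about 16% in these data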;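 further: IDE supplied by intact live HEK cells; FP after avidin binding of uncleaved biotin substrate so inhibition keeps polarization high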
PfM18AAP inh-1: PfM18AAP enzyme inhibition. recombinant PfM18AAP, H-Glu-NHMec fluorogenic cleavage. inhibition, % at 7.35 µM. 1.2% of 290,000 active. AID 1822;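 active means inhibition above the campaign mean inhibition over all tested compounds plus 3 SD, cut at about 28% in these data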
CaV13 ICDI inh: Disruptors of the CACNA1D IQ motif to Ca2+-dependent inactivation inhibitor domain association, primary screening, Förster resonance energy transfer in intact living …; HEK cells, CFP/YFP FRET ICDI-IQ, plate reader, 10 min; percent FRET-ratio fall versus neutral wells; inhibition, % at 12.3 µM; 0.098% of 340,000 active; AID 743397;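 active means mean replicate inhibition of at least 30% and at least 1% of replicates passing that level; inconclusive means only one of the two criteria is met; inactive means neither criterion is met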
IDE act: boosts human insulin-degrading enzyme activity in HEK cells; 0.073% of 340,000 active; FAbeta-B cleavage, fluorescence polarization; 0% vehicle, 100% cell-free pure enzyme wells; activation, % at 5.96 µM; P14735;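 active means activation above the mean of all tested compounds plus 3 SD, set per screening campaign, cut at about 17% in these data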
PolyA inh: blocks polyadenylation in yeast reporter cells. AID 1875. activity score, % at 12 µM. S. cerevisiae SKY197-pL101 polyadenylation reporter, beta-gal luminescence; efflux-impaired pdr1/pdr3 knockout yeast; score 100 = 6 SD above DMSO. 0.02% of 300,000 active;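 active means lowest replicate activity score at least 50, where 100 means six control SD above control mean; inconclusive means lowest score under 50 but half or more replicates reach 50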;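 further: yeast exposed to compound for 9 h at 30 °C; higher score means more reporter readthrough which indicates perturbed polyadenylation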
ALR H2O2 inh: human ALR oxidase inhibition via reduced H2O2 | P55789 | purified ALR, DTT oxidation, H2O2 HRP-luminol luminescence | inhibition, % (test concentration not listed) | 3.8% of 290,000 active;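 active means mean replicate inhibition above about 79%, with every replicate also reaching it, limit read from the data; inconclusive means only one of the two criteria met; inactive means mean below limit and not every replicate reaching it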
Target sequence (P55789 whole entry, looked up): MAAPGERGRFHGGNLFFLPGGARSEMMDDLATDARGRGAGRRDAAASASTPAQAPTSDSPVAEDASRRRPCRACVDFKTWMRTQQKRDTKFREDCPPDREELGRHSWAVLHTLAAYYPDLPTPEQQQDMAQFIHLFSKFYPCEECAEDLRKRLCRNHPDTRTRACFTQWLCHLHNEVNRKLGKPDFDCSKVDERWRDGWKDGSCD
PfM18AAP inh-2: PfM18AAP inhibition, confirmation; 28% of 2,400 active; shares compounds with PfM18AAP inh-1; recombinant PfM18AAP, H-Glu-NHMec fluorogenic cleavage; inhibition, % at 7.35 µM;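 active means mean inhibition over replicate wells above the hit cutoff set for the earlier primary screen, cut at about 29% in these data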
CTSL1 counter: counter-screen for PFM18AAP inhibitors: confirmation of human cathepsin L inhibitors; shares compounds with PfM18AAP inh-1; purified cathepsin L1, Z-Leu-Arg-MCA fluorescence; inhibition, % at 5.96 µM; 2,400 tested, under 10 active; AID 2178;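 active means average inhibition across replicates above the hit cutoff set in the earlier primary screen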
Target sequence (P07711 whole entry, looked up): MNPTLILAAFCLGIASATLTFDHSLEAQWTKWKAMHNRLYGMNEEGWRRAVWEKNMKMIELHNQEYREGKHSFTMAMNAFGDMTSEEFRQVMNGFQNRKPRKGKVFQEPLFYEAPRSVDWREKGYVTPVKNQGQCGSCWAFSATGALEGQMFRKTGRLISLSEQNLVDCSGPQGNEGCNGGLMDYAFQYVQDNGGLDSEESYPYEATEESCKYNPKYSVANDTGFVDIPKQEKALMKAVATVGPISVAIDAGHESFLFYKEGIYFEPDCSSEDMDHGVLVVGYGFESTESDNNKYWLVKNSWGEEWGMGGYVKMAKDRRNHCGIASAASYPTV
Each line names hits and unclear results; the compound was inactive in the other large screens (follow-up assays come after a bar, where shown).

CCN(c1ccc(NC(=O)COC(=O)/C=C/c2ccco2)cc1)C(C)C	ALR H2O2 inh 99 (no result: PfM18AAP inh-1, PolyA inh)
C/C(=N/Nc1ccccc1[N+](=O)[O-])c1ccc([N+](=O)[O-])cc1	none
COc1ccc(N(CC(=O)NC2CCCC2)C(=O)c2ccc(N3CCCCC3)nc2)cc1	none
CCC(=O)Nc1ccc(NC(=O)c2cccc3c(Br)cccc23)cc1	PfM18AAP inh-1 45 | PfM18AAP inh-2 inactive | CTSL1 counter inactive
Cc1ccc(-c2cc(-c3ccccc3[N+](=O)[O-])[nH]n2)c(O)c1	ALR H2O2 inh 90.4
O=c1c2ccccc2c(/C=N/n2cnnc2)c(O)n1-c1ccccc1	PfM18AAP inh-1 65 (no result: CaV13 ICDI inh) | PfM18AAP inh-2 72 | CTSL1 counter inactive
COc1ccc(Cl)cc1NC(=S)N(CCCN1CCOCC1)Cc1cn(C)c2ccccc12	none
S=C(NCCc1ccccc1)Nc1c(Cl)cccc1Cl	PfM18AAP inh-1 41 | PfM18AAP inh-2 inactive | CTSL1 counter inactive
O=C1NC(=S)SC1=Cc1cccs1	none (no result: IDE cell inh, PfM18AAP inh-1, PolyA inh, ALR H2O2 inh)
O=C(Nn1cnnc1)c1cc(-c2ccccn2)nc2ccccc12	PfM18AAP inh-1 50 (no result: CaV13 ICDI inh) | PfM18AAP inh-2 47 | CTSL1 counter inactive
CCCCc1c(-c2ccccc2OC)ncn1Cc1ccc(F)cc1F	none (no result: IDE cell inh, PfM18AAP inh-1, IDE act, PolyA inh, ALR H2O2 inh)
O=C(NC(=S)Nc1cccc2cc(O)ccc12)c1ccccc1Br	none (no result: CaV13 ICDI inh)
COc1ccc(OC)c(S(=O)(=O)Nc2ccc(O)c(Sc3ncn[nH]3)c2)c1	PfM18AAP inh-1 64, ALR H2O2 inh 99 | PfM18AAP inh-2 36 | CTSL1 counter inactive
COc1cc(SC)ccc1C(=O)N1CCN(c2ccc(O)cc2)CC1	PfM18AAP inh-1 37.4, ALR H2O2 inh 98.7 | PfM18AAP inh-2 inactive | CTSL1 counter inactive
C=C1c2ccccc2NC(=O)N1c1ccc(OC)cc1	none
S=C(Nc1ccc2c(c1)OCO2)N1CCN(Cc2ccco2)CC1	none
C#Cc1cccc(Nc2nc(NCc3ccccc3OC)nc3ccsc23)c1	none (no result: IDE cell inh, PfM18AAP inh-1, IDE act, PolyA inh, ALR H2O2 inh)
COc1ccc(CCN(C)C(=O)COC(=O)/C=C/c2ccc(C)o2)cc1OC	none (no result: IDE cell inh, PfM18AAP inh-1, PolyA inh, ALR H2O2 inh)
C=CCN(CC=C)C(=O)COC(=O)c1ccc(Sc2ncn[nH]2)c([N+](=O)[O-])c1	PfM18AAP inh-1 84.1 (no result: ALR H2O2 inh) | PfM18AAP inh-2 80.5 | CTSL1 counter inactive
CCOc1ccc(C(=O)CSCCC(=O)O)cc1	ALR H2O2 inh 98
CC(=O)ONC(=Nc1ccccc1)c1nonc1N	PfM18AAP inh-1 36.0 | PfM18AAP inh-2 inactive | CTSL1 counter inactive
CC(C)CN1C(=O)NC(NS(=O)(=O)c2ccc(N)cc2)(C(F)(F)F)C1=O (stereo not drawn)	ALR H2O2 inh 99
O=C(NCc1ccccc1)c1onc(CSc2ccc(F)c(F)c2)c1C(=O)NCc1ccccc1	none (no result: PfM18AAP inh-1)
CC(=O)C(C(C)=O)c1c(Cl)c(O)c(O)c2c(C(=O)c3ccccc3)coc12	PfM18AAP inh-1 55 (no result: ALR H2O2 inh) | PfM18AAP inh-2 55 | CTSL1 counter inactive
C/C(=N\NC(=O)c1ccccc1O)c1c(O)cc(C)oc1=O	none
O=C(CCn1cnc2ccccc2c1=O)Nc1cccc(Cl)c1Cl	none
Cc1ccc(OCc2ccc(C(=O)Nc3nc4ccccc4n3C)o2)c([N+](=O)[O-])c1	none
Cc1cc(-c2ccccc2C(=O)NC2CCCCC2)on1	none (no result: ALR H2O2 inh)
Cc1ccc(NC(=O)c2cc(C(=O)Nc3ccc(C)cc3)n(C)n2)cc1	none (no result: PfM18AAP inh-1)
Cc1cc(C)n(-c2cc(O)c(-n3nc(C)cc3C)cc2O)n1	PfM18AAP inh-1 45.6, ALR H2O2 inh 89.1 | PfM18AAP inh-2 inactive | CTSL1 counter inactive
Cc1ccc(S(=O)(=O)N2C[C@H]3[C@H]4C(=O)N(Cc5ccccc5)C(=O)[C@H]4CC(=O)[C@H]3[C@@H]2c2ccccc2Cl)cc1	none (no result: IDE cell inh, PfM18AAP inh-1, IDE act, PolyA inh, ALR H2O2 inh)
COc1ccc(C(=O)Nc2ccc(/C(C)=N/NC(=O)c3ccccc3O)cc2)cc1OC	PfM18AAP inh-1 37 (no result: ALR H2O2 inh) | PfM18AAP inh-2 inactive | CTSL1 counter inactive
CCOC(=O)C(C)Sc1nc2c(c(=O)[nH]c(=O)n2C)n1C/C=C(/C)Cl (stereo not drawn)	PfM18AAP inh-1 37 (no result: CaV13 ICDI inh) | PfM18AAP inh-2 inactive | CTSL1 counter inactive
CC(C)(C)OC(=O)N1CCCN(C(c2ccnc3ccccc23)c2nnnn2-c2ccc3c(c2)OCCO3)CC1 (stereo not drawn)	none (no result: IDE cell inh, PfM18AAP inh-1, IDE act, PolyA inh, ALR H2O2 inh)
COc1ccc(C2SCC(C(=O)O)N2C(C)=O)cc1 (stereo not drawn)	none
c1cc2c(cc1Cn1cnnn1)OCO2	none
Fc1ccc(CNc2ccc(CNc3ncn[nH]3)cc2)cc1	PfM18AAP inh-1 32.0 (no result: IDE cell inh, PolyA inh, ALR H2O2 inh) | PfM18AAP inh-2 inactive | CTSL1 counter inactive
O=C(CSc1nncc2ccccc12)Nc1ccc(C(=O)O)cc1	ALR H2O2 inh 100
O=C(N/N=C/c1coc2ccccc2c1=O)c1cc(O)cc(O)c1	PfM18AAP inh-1 38.6 (no result: IDE cell inh, PolyA inh, ALR H2O2 inh) | PfM18AAP inh-2 inactive | CTSL1 counter inactive
Cc1cc(CNC(=O)c2ccc3c(c2)OCO3)c2ccccc2n1	PfM18AAP inh-1 33, CaV13 ICDI inh 152 | PfM18AAP inh-2 inactive | CTSL1 counter inactive
Cc1cccc(C)c1NC(=S)NCCc1ccc(O)c(O)c1	PfM18AAP inh-1 73 | PfM18AAP inh-2 50 | CTSL1 counter inactive
O=C(NCCOCCNC(=O)OCc1ccccc1)OCc1ccccc1	none
O=C(NNc1nc2cc3c(cc2s1)OCCO3)c1ccccc1	PfM18AAP inh-1 54 | PfM18AAP inh-2 inactive | CTSL1 counter inactive
COc1cc(-c2nc3ccccn3c2NCc2ccccc2)ccc1SC1CCCCC1	none (no result: PfM18AAP inh-1, CaV13 ICDI inh)
O=C(Nn1cnnc1)c1ccccc1CCc1ccccc1	PfM18AAP inh-1 42.2 (no result: CaV13 ICDI inh) | PfM18AAP inh-2 34.9 | CTSL1 counter inactive
COc1ccc(NC(=O)CN(C)S(=O)(=O)c2ccc3c(c2)CCC(=O)N3)c(OC)c1	none
COc1cc(/C=C2/C(=N)N3N=C(CC(=O)N4CCOCC4)SC3=NC2=O)ccc1OC(C)c1ccccc1 (stereo not drawn)	none
O=C(O)c1cc(N/N=C/c2ccc3c(c2)OCCO3)ccc1Cl	ALR H2O2 inh 93.1 (no result: PolyA inh)
O=C1/C(=C/c2ccncc2)SC(=S)N1Nc1ccccc1	PfM18AAP inh-1 32.2, ALR H2O2 inh 98.8 (no result: IDE act) | PfM18AAP inh-2 inactive | CTSL1 counter inactive
CCOC(=O)NC(=O)COC(=O)c1ccc(Sc2ncn[nH]2)c([N+](=O)[O-])c1	PfM18AAP inh-1 88.7 | PfM18AAP inh-2 91.1 | CTSL1 counter inactive
CSc1nc2oc3c(c2c2nncn12)CC(C)(C)SC3	PfM18AAP inh-1 32 (no result: CaV13 ICDI inh) | PfM18AAP inh-2 inactive | CTSL1 counter inactive
